The term Inhibition denotes the change of the read-out against control, counted positive when it falls.

Each structure is given as a SMILES string. Entries with a potency or affinity are not part of this list.

The test system of this test is Klebsiella pneumoniae. To be noted: Concentration 32 ug.mL-1;; ASSAY_TEST Inhibition of Bacterial Growth; detection method Absorption (OD600); MEDIA CAMHB; plate type 384well; NBS; CORNING #3640; time 18 hr.
For the molecule `Cc1ccc(-c2cc3c4nn(CC(=O)NCc5ccc(Cl)cc5)c(=O)n4ccn3n2)cc1C`, the Inhibition is reported as 7.6%.

Regarding `CC(C)c1nnc2c(SCC(=O)N3CCN(c4ccccc4F)CC3)nc3ccccc3n12`, the Inhibition came out at 4.71%.

As to `Cc1c(Cl)cccc1NC(=O)CSc1nc2ccccc2n2c(C)nnc12`, the Inhibition is recorded as 13.43%.

`CCc1nnc2c(S(=O)(=O)N(Cc3cccc(F)c3)c3cccc(C)c3)cccn12`: the Inhibition amounted to 4.33%.

As for `CC(C)c1nnc2c(=O)n(CC(=O)Nc3cccc(C#N)c3)c3ccccc3n12`, the Inhibition was 14.72%.

Regarding `O=C(CCc1nnc2c(N3CCCCC3)nc3ccccc3n12)NCc1ccc(Br)cc1`, the Inhibition came to 7.61%.

On to `Cc1ccc(-c2cc3c4nn(CC(=O)Nc5ccc(F)cc5Cl)c(=O)n4ccn3n2)cc1`, for which the Inhibition was determined as 2.7%.

In the case of `COc1cccc(-n2ccn3c(SCc4ccccc4C)nnc3c2=O)c1`, the Inhibition was determined as 8.9%.

Consider `CCC(Sc1nnc2c(=O)n(-c3ccccc3)ccn12)C(=O)Nc1ccc(OC)cc1OC` (centres undefined), for which the Inhibition came to 9.44%.

As to `COc1ccc(-c2cc3c4nnc(SCC(=O)NCc5ccc(Cl)cc5)n4ccn3n2)cc1`, the Inhibition was 6.35%.

For `CCc1cccc(NC(=O)CSc2nnc3c(=O)n(-c4cccc(OC)c4)ccn23)c1`, the Inhibition amounted to 7.34%.

For `Cc1ccc(Oc2nccn3c(=O)n(CC(=O)Nc4ccc(Br)cc4)nc23)cc1`, the Inhibition is recorded as 6.74%.

With `Cc1ccc(NC(=O)CSc2nc3ccccc3n3c(C)nnc23)c(Br)c1`, the Inhibition is listed as 14.29%.

As for `CCCCc1ccc(NC(=O)CSc2nc3ccccc3n3c(CC)nnc23)cc1`, the Inhibition was determined as 13.43%.

Turning to `O=C(CSc1nc2ccccc2n2cnnc12)NCc1ccccc1Cl`, the Inhibition turned out to be 2.85%.

For the molecule `COc1cc(NC(=O)C(C)Sc2nnc3c(=O)n(-c4cccc(OC)c4)ccn23)cc(OC)c1` (centres undefined), the Inhibition amounted to 2.2%.

For `COc1cccc(NC(=O)Cn2nc3c(Oc4cccc(OC)c4)nccn3c2=O)c1`, the Inhibition came out at 3.74%.

For `O=C(Cn1nc2c(N3CCSCC3)nc3ccccc3n2c1=O)NCc1ccccc1`, the Inhibition came to 13.9%.

For `Cc1ccccc1-c1noc(Cn2nc3ccc(-c4ccccc4)nn3c2=O)n1`, the Inhibition is reported as 4.12%.

On to `CCCCOc1ccc(-c2cc3c4nnc(SCC(=O)Nc5cc(F)ccc5C)n4ccn3n2)cc1`, for which the Inhibition is -4.04%.

As for `Cc1cccc(NC(=O)Cn2nc3ccc(-c4ccccc4)nn3c2=O)c1`, the Inhibition is 6.7%.

Consider `COc1ccc(-c2cc3c4nn(CC(=O)Nc5ccc(OC)cc5OC)c(=O)n4ccn3n2)cc1`, for which the Inhibition was 12.55%.

Take `O=C(CSc1nnc2ccc(C(=O)NCc3ccccc3)cn12)Nc1ccccc1Br`: the Inhibition is 13.28%.

On to `COc1cccc(-n2ccn3c(SCC(=O)N4CCN(c5ccc(F)cc5)CC4)nnc3c2=O)c1`, for which the Inhibition was determined as 8.66%.

Consider `Cc1cc2nn(CC(=O)NCc3ccccc3)c(=O)n2c(Nc2ccc(C)c(F)c2)n1`, for which the Inhibition turned out to be 12.56%.

With `CSc1cccc(NC(=O)Cn2nc3c(N4CCCC4)nccn3c2=O)c1`, the Inhibition came out at 1.74%.

Take `CCOC(=O)c1ccc(NC(=O)Cn2nc3c(Oc4ccccc4)nccn3c2=O)cc1`: the Inhibition came out at 1.59%.

Take `COc1cccc(CN(c2cc(F)cc(F)c2)S(=O)(=O)c2ccc3nnc(C)n3c2)c1`: the Inhibition is 6.42%.

Turning to `COc1ccc(-c2cc3c4nnc(SCC(=O)Nc5ccc(C#N)cc5)n4ccn3n2)cc1`, the Inhibition was 5.83%.

For the molecule `COc1ccc(-c2cc3c4nn(CC(=O)Nc5cccc(C)c5)c(=O)n4ccn3n2)cc1`, the Inhibition is reported as 3.49%.

For `CC(C)c1ccc(Cn2c(=O)c3sccc3n3c(SCc4cccc(C(F)(F)F)c4)nnc23)cc1`, the Inhibition amounted to 5.43%.

With `COC(=O)c1ccccc1NC(=O)CSc1nc2ccccc2n2c(C(C)C)nnc12`, the Inhibition came out at 12.98%.

As to `Cc1ccc(NC(=O)Cn2nc3ccc(SCc4ccc(Cl)cc4)nn3c2=O)c(C)c1`, the Inhibition amounted to 5.23%.

Consider `CCOc1ccc(-n2ccn3c(SCC(=O)Nc4cc(OC)cc(OC)c4)nnc3c2=O)cc1`, for which the Inhibition amounted to 3.96%.

Regarding `COc1ccc(CN(c2cc(C)cc(C)c2)S(=O)(=O)c2cccn3cnnc23)cc1F`, the Inhibition is -0.72%.

Consider `Cn1c(=O)c2sccc2n2c(=O)n(Cc3ccc(Cl)cc3)nc12`, for which the Inhibition amounted to 4.35%.

Turning to `COc1ccccc1-n1ccn2c(SCc3cccc(F)c3)nnc2c1=O`, the Inhibition stood at 7.21%.

As to `Cc1cc2nn(CC(=O)Nc3ccccc3F)c(=O)n2c(Nc2ccc(F)c(C)c2)n1`, the Inhibition came out at 9.21%.

In the case of `COc1cccc(CSc2nnc3c(=O)n(-c4ccccc4OC)ccn23)c1`, the Inhibition is given as 6.64%.

The values are drawn from ChEMBL document CHEMBL4513146, “CO-ADD screening of Karazin Kharkiv National University (Ukraine) compounds”.
